Data from PubChem BioAssay AID493169 (National Center for Advancing Translational Sciences (NCATS), 2011).
Records with an inconclusive call do not appear. The source made the active and inactive calls. The call rests on the fitted dose curve; in most records, active means well fitted inhibition curve with a large enough effect; inconclusive means small, poorly fitted or top-dose-only effect; inactive means flat fitted curve, though single readings scatter.

Experiment: CHOP2 Reporter Counterscreen Assay for Inhibitors of Ubiquitin-specific Protease USP2a;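 further: activated enterokinase alone at 50 pM in a cell-free format rather than USP2a or CHOP2; nearly all actives have a fitted effect of over 55% in size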
Details: purified enterokinase, fluorogenic substrate, 485/531 nm; series mostly up to 38.3 µM; activity change, negative = inhibition: at the top concentration
Outline: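 Fluorescence (485/531 nm) read 10 min after adding 25nM reporter substrate to 50 pM activated EK preincubated 30 min RT with compound; Tris pH 8.0/CaCl2/CHAPS buffer. Data normalized to buffer-alone inhibition; concentration-response curves fitted.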
On the % scale 0 is the no-effect control and ±100 the full control effect.

Structure (SMILES) | activity change, negative = inhibition
CCC(CO)Oc1cc(NCc2cccc(C)c2)c2ncn(C(C)C)c2c1 (centres undefined) | 0.286% (inactive)
O=C(Nc1ccccc1)c1cc(Cl)nc2ccccc12 | 2.73% (inactive)
COc1cccc(N2CCN(C(=O)CN(C)S(=O)(=O)c3ccc4c(c3)CCC(=O)N4)CC2)c1 | 8.91% (inactive)
CC1(C)CC(=O)C2=C(C1)NCN(CCCN1CCOCC1)C2 | 2.72% (inactive)
